Measurements as given in PubChem BioAssay.
Where “and” joins values, the source holds several entries; their conditions need not be identical. Equal values may be shown once. Calls of active or inactive are those of the source.

Key:
[1] = system: PRMT1 (protein arginine N-methyltransferase 1); experiment: PRMT1 binders on small-molecule microarrays, primary screen, biochemical, small-molecule microarray, 635 nm fluorescence (AID 1088); conditions: small-molecule microarray binding, higher = more signal;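 also: binding of Prmt1 protein to compounds spotted on small-molecule microarray slides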
[2] = yeast growth modulation, basal conditions, primary screen, YJM789 clinical isolate, OD600, 24 h (AID 1089);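 also: growth of clinical yeast isolate S. cerevisiae YJM 789 seeded 1000 cells per well; test concentration not given here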; conditions: S. cerevisiae YJM789 growth, higher = more signal, called active from +8 up or from −8 down
[3] = fission yeast growth modulation, primary screen, strain 972, OD600, 24 h, no modulator (AID 1090);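 also: basal condition with compound alone and no growth modifier present; test concentration not given here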; conditions: S. pombe 972 growth, higher = more signal, called active from +8 up or from −8 down
[4] = S. cerevisiae growth modulation with rapamycin, primary screen, strain BY4716, OD600, 96 h (AID 1091); conditions: higher = more signal, called active from +8 up or from −8 down; also: test concentration not given here
[5] = molecular target: Torsin-1A-interacting protein 2 (Homo sapiens) (UniProt Q8NFQ8); experiment: LULL1 binders on small-molecule microarray, primary screen, cell lysate, human LULL1 lysate, 635/667 nm fluorescence (AID 1092); conditions: hLULL1 lysate binding, 635 nm fluorescence, higher = more signal;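 also: probe is lysate of COS7 cells overexpressing human LULL1; score merges per-feature 667 nm fluorescence with signal-to-noise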
Torsin-1A-interacting protein 2 (Homo sapiens), sequence (Q8NFQ8 whole entry, looked up): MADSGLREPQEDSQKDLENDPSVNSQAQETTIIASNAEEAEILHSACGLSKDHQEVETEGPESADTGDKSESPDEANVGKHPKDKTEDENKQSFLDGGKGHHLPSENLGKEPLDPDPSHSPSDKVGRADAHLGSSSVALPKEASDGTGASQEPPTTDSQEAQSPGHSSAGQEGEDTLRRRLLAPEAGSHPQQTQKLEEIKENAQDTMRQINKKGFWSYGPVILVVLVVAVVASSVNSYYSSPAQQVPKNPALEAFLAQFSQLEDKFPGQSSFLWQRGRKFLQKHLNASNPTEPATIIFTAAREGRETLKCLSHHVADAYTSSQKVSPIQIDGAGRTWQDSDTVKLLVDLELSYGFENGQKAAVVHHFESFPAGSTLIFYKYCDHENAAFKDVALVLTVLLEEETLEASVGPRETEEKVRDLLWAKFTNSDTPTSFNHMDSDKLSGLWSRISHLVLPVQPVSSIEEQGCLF

[6] = E. coli growth modulation, two-sided OD650, primary screen, E. coli filamentation project, strain DRC41, 24 h (AID 1093); conditions: OD650, 24 h, higher = more signal, called active from +8 up or from −8 down;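 also: MC1000 strain lacking acrAB efflux and sulA so SOS filamentation is blocked; test concentration not given here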
[7] = small-molecule microarray binders of probe aLefty2, primary screen, biochemical, biotinylated probe, 635/667 nm fluorescence (AID 1094); conditions: higher = more signal;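 also: score merges spot fluorescence near 667 nm with spot signal-to-noise ratio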
[8] = system: Noggin (protein binding on small-molecule microarray); experiment: Noggin binders on small-molecule microarray, primary screen, biochemical, 635/667 nm fluorescence (AID 1095); conditions: 635 nm fluorescence, higher = more signal;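 also: score merges 667 nm feature fluorescence with signal to noise over triplicate slides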
[9] = molecular target: Neurogenic locus notch homolog protein 3 (Homo sapiens) (UniProt Q9UM47); experiment: NOTCH3 binders on small-molecule microarray, primary screen, biochemical, 635/667 nm fluorescence (AID 1096); conditions: NOTCH3 binding, 635 nm fluorescence, higher = more signal
Neurogenic locus notch homolog protein 3 (Homo sapiens), sequence (Q9UM47 whole entry, looked up): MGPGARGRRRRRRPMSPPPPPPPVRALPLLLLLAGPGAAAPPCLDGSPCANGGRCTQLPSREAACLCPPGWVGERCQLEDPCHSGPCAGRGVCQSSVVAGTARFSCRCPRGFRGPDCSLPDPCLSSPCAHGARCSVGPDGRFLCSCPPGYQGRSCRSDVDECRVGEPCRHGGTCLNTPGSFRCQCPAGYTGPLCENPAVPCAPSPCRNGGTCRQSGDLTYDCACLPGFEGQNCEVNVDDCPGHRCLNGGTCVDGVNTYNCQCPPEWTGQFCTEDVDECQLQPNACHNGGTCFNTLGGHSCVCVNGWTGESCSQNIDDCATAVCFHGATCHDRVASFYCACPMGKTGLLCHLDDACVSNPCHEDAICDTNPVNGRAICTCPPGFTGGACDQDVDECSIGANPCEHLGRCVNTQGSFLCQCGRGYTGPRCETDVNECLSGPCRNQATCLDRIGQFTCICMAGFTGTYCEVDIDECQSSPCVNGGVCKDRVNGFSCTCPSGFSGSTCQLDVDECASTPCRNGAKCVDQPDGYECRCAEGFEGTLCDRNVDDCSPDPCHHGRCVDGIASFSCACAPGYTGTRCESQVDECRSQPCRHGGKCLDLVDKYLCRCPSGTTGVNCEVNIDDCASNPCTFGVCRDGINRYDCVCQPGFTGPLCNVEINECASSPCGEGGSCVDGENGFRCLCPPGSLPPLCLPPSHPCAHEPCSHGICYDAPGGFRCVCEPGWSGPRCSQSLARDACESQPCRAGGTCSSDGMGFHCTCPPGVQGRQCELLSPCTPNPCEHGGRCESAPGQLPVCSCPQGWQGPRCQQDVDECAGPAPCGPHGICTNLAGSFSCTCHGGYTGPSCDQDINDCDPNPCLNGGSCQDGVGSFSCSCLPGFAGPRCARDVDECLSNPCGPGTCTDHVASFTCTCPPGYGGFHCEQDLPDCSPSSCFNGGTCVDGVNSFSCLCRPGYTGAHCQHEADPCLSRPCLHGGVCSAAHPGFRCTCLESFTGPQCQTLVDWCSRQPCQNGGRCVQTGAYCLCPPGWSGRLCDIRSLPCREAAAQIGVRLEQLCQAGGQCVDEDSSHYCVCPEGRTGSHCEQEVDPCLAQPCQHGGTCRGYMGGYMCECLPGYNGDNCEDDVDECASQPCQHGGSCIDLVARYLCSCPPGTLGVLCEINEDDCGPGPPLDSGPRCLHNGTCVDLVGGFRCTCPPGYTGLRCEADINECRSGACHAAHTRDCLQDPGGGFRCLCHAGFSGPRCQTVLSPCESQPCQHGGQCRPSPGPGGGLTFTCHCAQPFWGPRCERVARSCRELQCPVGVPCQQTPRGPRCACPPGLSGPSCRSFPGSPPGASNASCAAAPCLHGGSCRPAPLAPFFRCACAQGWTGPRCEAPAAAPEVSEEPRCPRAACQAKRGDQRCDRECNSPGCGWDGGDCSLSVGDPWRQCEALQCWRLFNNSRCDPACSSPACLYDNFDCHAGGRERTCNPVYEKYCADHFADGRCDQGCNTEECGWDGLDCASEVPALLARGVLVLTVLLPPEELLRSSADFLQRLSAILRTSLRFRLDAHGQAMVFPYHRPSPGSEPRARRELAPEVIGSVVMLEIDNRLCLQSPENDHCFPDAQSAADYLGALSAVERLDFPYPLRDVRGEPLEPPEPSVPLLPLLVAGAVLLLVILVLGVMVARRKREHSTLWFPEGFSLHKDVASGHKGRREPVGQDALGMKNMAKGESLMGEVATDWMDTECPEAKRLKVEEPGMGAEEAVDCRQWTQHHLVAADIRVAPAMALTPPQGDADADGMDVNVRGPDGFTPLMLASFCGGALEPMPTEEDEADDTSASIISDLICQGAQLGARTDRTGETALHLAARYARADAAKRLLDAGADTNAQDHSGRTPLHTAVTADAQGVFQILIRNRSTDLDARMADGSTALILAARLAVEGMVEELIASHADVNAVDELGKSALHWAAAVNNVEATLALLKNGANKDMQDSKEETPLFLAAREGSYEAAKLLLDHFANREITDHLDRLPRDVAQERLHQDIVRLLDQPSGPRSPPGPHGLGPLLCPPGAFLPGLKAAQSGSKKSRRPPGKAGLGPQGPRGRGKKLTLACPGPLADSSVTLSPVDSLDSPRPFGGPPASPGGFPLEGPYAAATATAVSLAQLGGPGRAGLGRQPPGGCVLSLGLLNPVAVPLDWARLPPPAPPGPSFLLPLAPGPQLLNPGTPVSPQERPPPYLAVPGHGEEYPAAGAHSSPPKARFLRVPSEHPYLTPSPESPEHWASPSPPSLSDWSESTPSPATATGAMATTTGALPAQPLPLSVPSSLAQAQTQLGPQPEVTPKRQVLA

[10] = small-molecule microarray binders of probe aEGFR, primary screen, biochemical, biotinylated probe, 635/667 nm fluorescence (AID 1097); conditions: higher = more signal;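 also: probe is a biotinylated anti-EGFR antibody binding compounds printed on slides; score combines fluorescence near 667 nm and signal to noise of each spot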
[11] = system: Plasmodium falciparum Sir2 (PF13_0152, Sir2A); experiment: pfSir2 binders on small-molecule microarrays, primary screen, biochemical, small-molecule microarray, 635 nm fluorescence (AID 1098); conditions: small-molecule microarray binding, fluorescence 635 nm; higher = more signal;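 also: score merges spot fluorescence intensity with its signal-to-noise ratio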
[12] = small-molecule microarray binders of probe aDKK1, primary screen, biochemical, biotinylated probe, 635/667 nm fluorescence (AID 1099); conditions: higher = more signal;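 also: score merges 667nm spot fluorescence with signal to noise across triplicate slides; reference of the scale not given here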
[13] = small-molecule microarray binders of probe aCHRDL2, primary screen, biochemical, biotinylated probe, 635/667 nm fluorescence (AID 1100); conditions: higher = more signal
[14] = splicing luciferase reporter signal modulators, primary screen, spliceosome inhibition project, cell-based, HEK293, splice +/- reporter (AID 1101); conditions: luminescence, 24 h, higher = more signal, called active from +8 up or from −8 down;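 also: HEK293 cells carrying a splicing-competent luciferase reporter gene; test concentration not given here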
[15] = molecular target: Fibroblast growth factor 10 (Homo sapiens) (UniProt O15520); experiment: FGF10 binders on small-molecule microarrays, primary screen, biochemical, small-molecule microarray, 635 nm fluorescence (AID 1102); conditions: FGF10 binding, fluorescence 635 nm, higher = more signal
Fibroblast growth factor 10 (Homo sapiens), sequence (O15520 whole entry, looked up): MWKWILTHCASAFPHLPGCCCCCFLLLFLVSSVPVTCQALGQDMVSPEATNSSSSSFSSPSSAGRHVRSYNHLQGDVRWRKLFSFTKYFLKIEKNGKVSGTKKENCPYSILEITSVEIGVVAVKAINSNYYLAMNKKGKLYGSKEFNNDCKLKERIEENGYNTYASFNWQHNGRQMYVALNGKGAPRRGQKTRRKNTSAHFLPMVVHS

[16] = system: glycogen synthase kinase-3 (GSK3A per assay name; protocol says GSK3B); experiment: GSK3 binders on small-molecule microarrays, primary screen, biochemical, small-molecule microarray, 635 nm fluorescence, GSK3A (AID 1103); conditions: small-molecule microarray binding, fluorescence 635 nm; higher = more signal; also: the record names both GSK3A and GSK3B
[17] = molecular target: Epidermal growth factor receptor (Homo sapiens) (UniProt P00533); experiment: EGFR binders on small-molecule microarrays, primary screen, biochemical, small-molecule microarray, 635 nm fluorescence (AID 1104); conditions: EGFR binding, higher = more signal;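 also: score merges 667 nm emission intensity with spot signal to noise over triplicate slides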
Epidermal growth factor receptor (Homo sapiens), sequence (P00533 whole entry, looked up): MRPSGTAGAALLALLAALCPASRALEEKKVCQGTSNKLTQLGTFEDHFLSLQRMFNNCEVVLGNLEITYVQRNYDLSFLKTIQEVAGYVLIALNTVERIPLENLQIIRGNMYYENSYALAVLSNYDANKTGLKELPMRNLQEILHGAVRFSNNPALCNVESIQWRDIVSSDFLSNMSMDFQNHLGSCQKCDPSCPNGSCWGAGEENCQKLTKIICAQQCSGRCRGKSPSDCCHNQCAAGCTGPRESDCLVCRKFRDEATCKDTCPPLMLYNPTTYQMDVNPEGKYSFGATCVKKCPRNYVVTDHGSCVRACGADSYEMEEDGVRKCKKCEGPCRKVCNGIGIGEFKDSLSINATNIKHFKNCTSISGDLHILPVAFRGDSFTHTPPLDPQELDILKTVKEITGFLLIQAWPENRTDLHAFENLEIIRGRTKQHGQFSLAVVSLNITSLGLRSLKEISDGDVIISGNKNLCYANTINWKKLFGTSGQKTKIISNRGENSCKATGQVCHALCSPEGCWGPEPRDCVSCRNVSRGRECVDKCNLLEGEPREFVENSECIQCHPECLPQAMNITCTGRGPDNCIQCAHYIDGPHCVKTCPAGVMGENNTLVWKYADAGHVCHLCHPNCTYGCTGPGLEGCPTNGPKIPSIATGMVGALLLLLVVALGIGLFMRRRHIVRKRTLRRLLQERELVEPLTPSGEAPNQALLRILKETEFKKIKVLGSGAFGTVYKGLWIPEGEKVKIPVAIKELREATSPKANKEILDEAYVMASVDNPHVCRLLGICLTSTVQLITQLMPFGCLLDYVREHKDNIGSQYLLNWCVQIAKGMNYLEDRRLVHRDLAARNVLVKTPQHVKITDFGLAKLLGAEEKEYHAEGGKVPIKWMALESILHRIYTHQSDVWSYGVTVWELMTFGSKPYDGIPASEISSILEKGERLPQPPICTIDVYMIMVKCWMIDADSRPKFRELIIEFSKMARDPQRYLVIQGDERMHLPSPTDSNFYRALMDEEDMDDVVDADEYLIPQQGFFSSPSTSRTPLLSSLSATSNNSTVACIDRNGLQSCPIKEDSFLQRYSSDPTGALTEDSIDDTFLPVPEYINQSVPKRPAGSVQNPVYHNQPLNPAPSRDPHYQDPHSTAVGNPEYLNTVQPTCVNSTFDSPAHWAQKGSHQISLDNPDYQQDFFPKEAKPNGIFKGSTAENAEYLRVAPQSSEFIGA

[18] = molecular target: Follistatin-related protein 3 (Homo sapiens) (UniProt O95633); experiment: FSTL3 binders on small-molecule microarrays, primary screen, biochemical, small-molecule microarray, 635 nm fluorescence (AID 1105); conditions: FSTL3 binding, higher = more signal;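 also: score merges emission near 667 nm and signal to noise per printed spot across three slides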
Follistatin-related protein 3 (Homo sapiens), sequence (O95633 whole entry, looked up): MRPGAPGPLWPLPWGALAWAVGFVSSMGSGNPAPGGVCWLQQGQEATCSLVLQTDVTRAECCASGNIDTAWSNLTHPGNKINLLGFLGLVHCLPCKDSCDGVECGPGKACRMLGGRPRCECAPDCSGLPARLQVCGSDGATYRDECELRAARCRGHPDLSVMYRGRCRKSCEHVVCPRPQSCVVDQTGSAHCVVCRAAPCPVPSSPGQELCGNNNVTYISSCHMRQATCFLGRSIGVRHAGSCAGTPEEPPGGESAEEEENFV

[19] = molecular target: Dickkopf-related protein 1 (Homo sapiens) (UniProt O94907); experiment: DKK1 binders on small-molecule microarrays, primary screen, biochemical, small-molecule microarray, 635 nm fluorescence scan (AID 1106); conditions: DKK1 binding, higher = more signal;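 also: score merges emission near 667 nm with signal to noise over three replicate slides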
Dickkopf-related protein 1 (Homo sapiens), sequence (O94907 whole entry, looked up): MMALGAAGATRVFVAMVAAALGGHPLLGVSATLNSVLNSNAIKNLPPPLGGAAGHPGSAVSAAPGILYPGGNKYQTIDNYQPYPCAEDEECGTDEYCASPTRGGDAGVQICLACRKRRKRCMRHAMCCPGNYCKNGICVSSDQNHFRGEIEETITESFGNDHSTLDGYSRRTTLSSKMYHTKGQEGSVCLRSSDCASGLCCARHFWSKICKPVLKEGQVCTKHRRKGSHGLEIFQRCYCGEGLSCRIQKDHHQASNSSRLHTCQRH

[20] = system: Inhibin beta A chain (activin A); experiment: INHBA (activin A) binders on microarrays, primary screen, biochemical, small-molecule microarray, 635 nm fluorescence scan (AID 1107); conditions: small-molecule microarray binding, higher = more signal;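 also: mouse activin A protein probed at 4.33 µg/mL on printed slides; score merges bound-protein fluorescence near 667 nm with spot signal-to-noise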

Row | Structure (SMILES) | composite z-score [1] | z-score [2] | z-score [3] | z-score [4] | composite z-score [5] | z-score [6] | composite z-score [7] | composite z-score [8] | composite z-score [9] | composite z-score [10] | composite z-score [11] | composite z-score [12] | composite z-score [13] | z-score [14] | composite z-score [15] | composite z-score [16] | composite z-score [17] | composite z-score [18] | composite z-score [19] | composite z-score [20]
1 | C=CCN(CCCCC)C(=O)C(c1cccs1)N(CCOCCO)C(=O)/C=C\C(=O)O (stereo not given) | -0.718 and -0.737 | -1.32 (inactive) and -1.53 (inactive) | -0.464 (inactive) and -0.606 (inactive) | -0.289 (inactive) and -0.433 (inactive) | -0.93 and -0.573 | 0.986 (inactive) and 1.18 (inactive) | -0.0977 and -0.0831 | -1.24 and -1.19 | -1.09 and -1.06 | -0.231 and -0.324 | 0.0427 and 0.42 | -0.588 and -0.228 | 0.658 and 0.6 | -0.841 (inactive) and -1.36 (inactive) | -1.6 and -0.98 | -0.918 and -0.491 | -1.05 and -0.766 | -0.411 and -0.744 | -1.04 and -1.54 | -1.79 and -0.36
2 | C=CCN(C(=O)C(c1cccs1)N(C(=O)/C=C\C(=O)O)C(C)(C)CO)c1ccc(OC)cc1 (stereo not given) | -0.771 and -0.469 | -2.87 (inactive) and -2.15 (inactive) | -2.09 (inactive) and -2.05 (inactive) | -2.57 (inactive) and -1.07 (inactive) | 2.03 and -0.628 | 3.5 (inactive) and 2.82 (inactive) | 0.388 and -0.0519 | -1.23 and -1.8 | -1.37 and -0.484 | -0.24 and -0.151 | 1.39 and -1.69 | -0.117 and -0.0312 | 0.599 and 0.476 | -2.61 (inactive) and -1.39 (inactive) | -0.477 and -0.869 | -0.41 and -0.514 | -0.869 and -2.11 | -1.4 and -1.37 | -0.789 and -0.497 | -1.07 and -0.761
3 | C=CCN(Cc1ccccc1)C(=O)C1N(CCOCCO)C(=O)C2C(C(=O)O)C3C=CC21O3 (stereo not given) | -0.576 and -0.797 | -1.93 (inactive) and 0.844 (inactive) | -1.52 (inactive) and -0.0833 (inactive) | -1.25 (inactive) and 0.225 (inactive) | 3.27 and 2.73 | 2.42 (inactive) and 1.4 (inactive) | 0.22 and 0.141 | -3.1 and -1.88 | -0.74 and -0.734 | -0.323 and -0.278 | 0.824 and 1.03 | 0.0606 and -0.027 | 1 and 1.1 | -1.11 (inactive) and -0.281 (inactive) | -1.09 and -0.997 | -0.419 and -0.793 | -2.36 and -1.85 | -2.65 and -2.12 | -2.78 and -2.98 | -2.4 and -2.13
4 | COC(=O)C1=C(C)N(Cc2ccccc2)C2=C(C(C)=O)C[C@@](O)(C(=O)OC)C(=O)N2[C@@H]1c1ccccc1 | 1.55 and -0.0318 | -0.762 (inactive) and -2.05 (inactive) | -0.987 (inactive) and -1.63 (inactive) | -1.32 (inactive) and -0.654 (inactive) | 1.68 and 0.258 | 0.528 (inactive) and 0.524 (inactive) | -0.195 and -0.331 | 0.364 and 0.0733 | 0.729 and -0.153 | 0.0069 and -0.158 | 1.58 and 0.326 | -0.301 and -0.205 | -0.764 and -0.229 | -0.805 (inactive) and -0.873 (inactive) | 0.988 and 0.0571 | 0.74 and -0.0162 | 0.381 and 0.348 | 0.869 and 0.521 | 0.801 and 0.478 | 0.522 and 1.28
5 | CCN1C(=O)[C@H]2[C@H]3[C@H](O)[C@H](O)CC(=NOC)[C@@H]3CC[C@H]2C1=O | -1.1 | -0.285 (inactive) | -1.9 (inactive) | -0.495 (inactive) | -0.27 | 0.525 (inactive) | -0.0192 | 0.178 | -0.065 | -0.0581 | 0.767 | -0.0904 | -0.0826 | 0.302 (inactive) | -0.0502 | -0.595 | 0.1 | -0.0407 | 0.179 | 0.39
6 | CC(CO)N1C(=O)[C@@H]2C3C(=O)OCCC=C[C@H]3OC23C=CCN(Cc2ccccc2)C(=O)[C@@H]13 (stereo not given in full) | -0.477 and -0.385 | 0.814 (inactive) and -0.448 (inactive) | -0.326 (inactive) and -1.08 (inactive) | 1.53 (inactive) and -0.42 (inactive) | 1.16 and 0.0845 | 1.3 (inactive) and 1.67 (inactive) | -0.0216 and -0.0449 | -1.05 and -0.529 | -0.36 and -0.377 | -0.196 and -0.221 | 1.15 and 0.52 | -0.2 and -0.173 | 0.139 and 0.407 | -0.379 (inactive) and -0.024 (inactive) | -0.602 and -0.115 | -0.491 and -0.648 | -0.91 and -1.81 | -0.771 and -1.06 | -1.02 and -0.657 | 1.24 and -0.563
7 | C=CCN(Cc1ccccc1)C(=O)C(c1cccs1)N(C(=O)/C=C\C(=O)O)c1ccc(CCO)cc1 (stereo not given) | -0.0611 and -0.636 | -0.0499 (inactive) and -0.0798 (inactive) | -0.0594 (inactive) and 0.33 (inactive) | -0.184 (inactive) and 0.0995 (inactive) | 3.59 and 1.9 | 0.478 (inactive) and -0.0137 (inactive) | -0.0927 and -0.205 | -2.05 and -1.63 | -1.46 and -0.922 | -0.239 and -0.321 | -0.14 and -0.0434 | -0.141 and -0.17 | 0.98 and 0.85 | 0.203 (inactive) and 0.258 (inactive) | -1.22 and -2.14 | -1.23 and -1.61 | -1.96 and -1.68 | -1.91 and -1.88 | -2.15 and -2.42 | -1.76 and -3.2
8 | C=CCN(Cc1ccccc1)C(=O)C(c1cccs1)N(C(=O)/C=C\C(=O)O)c1c(Cl)cccc1CO (stereo not given) | -0.716 and -1.9 | 0.506 (inactive) and -0.555 (inactive) | 0.172 (inactive) and 0.261 (inactive) | 0.23 (inactive) and -0.457 (inactive) | -1.36 and -0.736 | 2.07 (inactive) and -0.369 (inactive) | -0.128 and -0.121 | -2.28 and -3.61 | -1 and -1.49 | -0.252 and -0.359 | -1.01 and -1.02 | -0.833 and 0.0042 | 0.898 and 0.996 | 0.395 (inactive) and -0.0385 (inactive) | -1.96 and -1.73 | -1.09 and -1.76 | -1.63 and -1.36 | -1.27 and -2.07 | -2.01 and -2.62 | -3.32 and -2.86
